ChEMBL document CHEMBL3988442, “University of Dundee, Small-Polar-MMV Screening Library” (2021)
About 13,000 (27%) of roughly 48,000 compounds showed an effect of 50% or more. Some of the results follow.

System: Wolbachia pipientis
Assay: Anti-Wolbachia Cell-Based Screen
Assay type: functional
Parameters: scale not given: in the data most compounds retested in dose-response had high values
Details: 5 µM

| SMILES | Percent Effect [%] |
| --- | --- |
| O=C(O)C(F)(F)F.O=C(O)C(F)(F)F.O=C(c1ccnnc1)N1CCN(Cc2ccncc2)c2ncccc2C1 | 96.92 |
| CCNC(=O)NCc1ccc(CN2CCCC(C)C2)cc1 (stereo unspecified) | -3.525 |
| COc1ccc(S(N)(=O)=O)cc1C(=O)N(C)Cc1cc(C)on1 | 5.855 |
| COC(=O)CCC(=O)N1CCc2nc(C(=O)N3CCCCC3)sc2CC1 | -23.17 |
| Fc1ccc(CN2CCCN(Cc3cscn3)CC2)cc1 | -1.277 |
| O=C1N(CCc2ccccc2)CCCC1(O)CNCc1ccc(F)cc1 (stereo unspecified) | 10.95 |
| CC(C)NC(=O)[C@@H]1CN(Cc2nccs2)C[C@H]2OCC[C@H]21 | -53.61 |
| CN(Cc1ccc(F)cc1)CC1(O)CCCN(CC(C)(C)C)C1=O (stereo unspecified) | 55.08 |
| COc1c(C2CCCN2C(=O)CCNc2ncccn2)c(C)nn1C (stereo unspecified) | 119.8 |
| CC(CC#N)N1CCN(C(=O)OC(C)(C)C)CC1 (stereo unspecified) | -8.127 |
| CC(C)c1nnc2n1CCN(CCCS(=O)(=O)c1ccccc1)C2 | -6.679 |
| Cc1nc(NS(=O)(=O)c2cc(C)c(Br)cc2C)no1 | 12.58 |
| CCNC(=O)NC(=O)CSC(C)c1ccccc1F (stereo unspecified) | -4.407 |
| CO[C@@H]1CC[C@H]2[C@H]1OCCN2C(=O)c1ccco1 | -5.889 |
| CCn1ccnc1C1CCN(C(=O)C(O)c2ccc(Cl)cc2)CC1 (stereo unspecified) | -5.147 |
| Cc1ccc(N2CCO[C@@H]3CN(Cc4cccc(C)n4)CC[C@@H]3C2)nn1 | 0.9995 |
| CC(C)NC1CCc2c(ccc(=O)n2CCN2CCCC2=O)C1.O=C(O)C(F)(F)F (stereo unspecified) | -4.2 |
| COc1ccc(OC)c(CNC2CCCc3nc(N(C)C)ncc32)c1 (stereo unspecified) | 105.7 |
| CCOc1cc(C(=O)N2CCCC(n3cncn3)C2)ccc1C (stereo unspecified) | 31.02 |
| CN1CCN([C@@H]2CCN(CC3CCOC3)[C@H]2Cc2cnn(C)c2)CC1.O=C(O)C(F)(F)F.O=C(O)C(F)(F)F.O=C(O)C(F)(F)F (stereo partly specified) | -10.32 |
| CC(c1ccccc1)n1c(SCC(=O)O)nnc1-c1ccn[nH]1 (stereo unspecified) | -4.886 |
| CCOc1ccccc1C(CC(=O)O)NC(C)=O (stereo unspecified) | 10.47 |
| CC(NC(=O)N1CCC(CC(N)=O)CC1)c1csc2ccccc12 (stereo unspecified) | -9.558 |
| CCCc1cc(C(=O)N2CCCN(c3cccnn3)CC2)[nH]n1 | -4.631 |
| Cc1cnc(N2CCCC3(CCOCC3)C2)nc1 | 109.2 |
| COc1ccc(CN2CC[C@H]3O[C@@H](C(=O)NCC4CC4)CC[C@H]32)cc1.O=C(O)C(F)(F)F | 93.13 |

| SMILES | Percent Effect [%] |
| --- | --- |
| Cc1nn(-c2ccc(F)cc2)c2[nH]nc(N)c12 | 1.976 |
| COc1ccc(-c2nc(CN3CCCS3(=O)=O)co2)cc1 | -14.94 |
| CCCSc1nc(O)c(CC)c(=O)n1-c1ccccc1 | -0.2298 |
| Cc1cc(C)n(CC2CCCN2C(=O)c2ccnc(N(C)C)c2)n1 (stereo unspecified) | 141.4 |
| CC(=O)NCC(=O)N1CCC(c2cncc(Oc3cccnc3)n2)CC1 | 94.92 |
| CN(C)CC(=O)N1CCC2(CC1)CN(c1ncccn1)CCO2.O=C(O)C(F)(F)F | -4.698 |
| O=C(CC1CC1)N1CC[C@@H]2[C@H](CC1)N(Cc1cccnc1)CCS2(=O)=O.O=C(O)C(F)(F)F.O=C(O)C(F)(F)F | 93.65 |
| CN(C(=O)CCNC(=O)C1COc2ccccc21)c1ccccc1 (stereo unspecified) | 1.32 |
| Cc1ccc(C(C)N(C)Cc2nc3c(cnn3C)c(=O)[nH]2)cc1 (stereo unspecified) | -5.253 |
| COc1ccccc1NCC(=O)NCc1ccc(-c2ccn[nH]2)cc1 | -17.15 |
| COC(=O)CNC(=O)CSCc1nc(O)c2cc(C)sc2n1 | 28.1 |
| COc1ncccc1C(=O)N1CCCC1c1nc(-c2ccccc2)n[nH]1 (stereo unspecified) | 0.4619 |
| CC(C(=O)N1CCC(Nc2cccnn2)CC1)n1cccn1 (stereo unspecified) | 60.47 |
| CCCC(C)NC(=O)c1ccc(-c2ccco2)[nH]c1=O (stereo unspecified) | 12.91 |
| CCN(CC)S(=O)(=O)N1C[C@@H](c2ccccc2)[C@H]2[C@H]1CCCCCN2C | 163.4 |
| Cc1cc(C(=O)NCC(c2ccccc2Cl)N2CCOCC2)on1 (stereo unspecified) | -6.198 |
| CN(C)CCNc1ccc(-c2nc(COc3ccccc3)no2)cn1 | -0.8633 |
| O=C(NCCN1CCNC1=O)c1cc(-c2ccc(O)cc2)n[nH]1 | 6.287 |
| Cc1cnn(CC2CN(c3ncnc4ccsc34)CCO2)c1 (stereo unspecified) | -19.26 |
| COc1ccccc1OCC(=O)n1nc(C)c(C)c1C | -12.46 |
| COC(=O)[C@@H]1Cc2c[nH]c3cccc(c23)[C@H](CC(C)C)N1 | -15.46 |
| CC(C)N1CCC(c2cnc(-c3cn[nH]c3)cn2)CC1 | 107.4 |
| COCC(O)CN(C)c1ccnc2ccc(Cl)cc12 (stereo unspecified) | 99.68 |
| CN1CCN(C(=O)[C@H]2CC[C@@H]3[C@@H](CCN3Cc3nccs3)O2)CC1 | 100.9 |
| Cn1ccnc1CN1CCN(CC(O)c2ccc(F)cc2)CC1 (stereo unspecified) | 154.5 |
| Cc1cc(-c2nccn2CCN2CCCCC2CO)oc1C (stereo unspecified) | 12.23 |

| SMILES | Percent Effect [%] |
| --- | --- |
| CC(C)S(=O)(=O)N1CCOC(CCc2ccccc2)C1 (stereo unspecified) | -8.11 |
| COc1ccc(Cl)cc1NCC(=O)NCCNc1cnccn1 | 7.849 |
| Cc1nc(CCNC(=O)CC2CCN(C(C)C)CC2)sc1Cl | -9.554 |
| O=C(O)C(F)(F)F.O=C(O)C(F)(F)F.c1ccc(CN2CCOCC3(CCN(C4CCOCC4)C3)C2)cc1 (stereo unspecified) | -14.02 |
| Cc1nn(C)c(C)c1C1CCCN1C(=O)CCCn1cccn1 (stereo unspecified) | 12.2 |
| CC(=O)NCCNC(=O)c1cnc(-c2ccccc2)nc1 | -5.417 |
| CCOCC1CN(S(=O)(=O)C2CC2)Cc2ncn(CC3CC3)c21 (stereo unspecified) | 93.99 |
| CCc1nnc(CN2CCOC(Cn3cc(C)cn3)C2)o1 (stereo unspecified) | 101 |
| CC(=O)N1CCO[C@@H]2CN(Cc3ccccc3Cl)C[C@@H]2C1.O=C(O)C(F)(F)F | 111.8 |
| NC(=O)CC1CCN(C(=O)NCc2ccccc2-n2cccn2)CC1 | 4.172 |
| Cn1ccnc1C1(O)CCCN(Cc2ccncc2)CC1 (stereo unspecified) | 94.34 |
| CCc1nc(C2CCCN(C(=O)CN(C)S(C)(=O)=O)C2)no1 (stereo unspecified) | 1.006 |
| O=C(NCc1nncn1C1CC1)c1ccc(F)c(COCC2CC2)c1 | -29.13 |
| Cc1cccc(N2CCN(C(=O)C3CC4(CCNCC4)CN3)CC2)n1 (stereo unspecified) | -9.883 |
| c1cc(-c2n[nH]c(CNc3nnc(C4CC4)o3)n2)ccn1 | -23.66 |
| CC1CN(C(=O)CN(Cc2ccco2)C2CC2)CCO1 (stereo unspecified) | -3.205 |
| Cc1nc(C2CCCN(C(=O)c3cnn(C4CCCCC4)c3)C2)no1 (stereo unspecified) | 101.3 |
| CCOC(=O)CC1(Nc2nc(C)nc3c2cnn3C)CCCCC1 | 107.9 |
| Cc1cc(C)c(CNC(=O)N2CCNC(=O)C2)c(=O)[nH]1 | -6.191 |
| CN(C)C(=O)COC[C@]12COC[C@H]1CN(Cc1ccco1)C2.O=C(O)C(F)(F)F | 94.75 |
| Cc1nccn1C1CCCN(C(=O)Cc2cn3ccccc3n2)C1 (stereo unspecified) | 129.5 |
| CCC(CC)c1cc(CNC(=O)N2CCOCC2CC)on1 (stereo unspecified) | 8.113 |
| CCC(O)CN(c1ccccc1)S(=O)(=O)c1cnc(C)s1 (stereo unspecified) | -3.963 |
| COCC(=O)N1CCC2(CC1)CCn1c(-c3cccc(OC)c3)cnc12 | -17.52 |
| CN(CCSc1ccccc1)C(=O)c1cn2c(n1)CNCC2 | -0.3479 |
| CCn1ncnc1C(C)NC(=O)COc1ccc(Cl)cc1Cl (stereo unspecified) | -23.74 |

| SMILES | Percent Effect [%] |
| --- | --- |
| Cc1noc([C@@]23CCO[C@@H]2CCN(C(=O)c2cc(C)on2)C3)n1 | 4.569 |
| COCCOc1ccc(NCc2cccc3cn[nH]c23)cn1 | -20.32 |
| Cc1n[nH]c(C(=O)N2CCCC(C)CC2)c1Br (stereo unspecified) | 10.78 |
| Cc1nc2cc(C(=O)N3C[C@@H](C(=O)O)[C@H](C4CC4)C3)ccc2[nH]1 | -4.344 |
| CCN1CCN(c2ccc(F)cc2C(C)NCc2nc(C)no2)CC1 (stereo unspecified) | 5.378 |
| CC(=O)N1CCCC(C(=O)N2Cc3nc(C)n(C)c(=O)c3C2)C1 (stereo unspecified) | 7.499 |
| O=C(O)C1c2nc[nH]c2CCN1Cc1cc(-c2ccccc2)no1 (stereo unspecified) | -8.907 |
| CCn1cc(C(=O)n2nc(C)cc2C)c(S(=O)(=O)N2CCCCC2)n1 | -19.19 |
| CC(=O)N1CCCc2sc(C(=O)NC3CC3)nc21 | 2.286 |
| N#Cc1ccc(C(=O)N2CCCC3(C=Cc4ccccc4O3)CC2)cn1 (stereo unspecified) | 6.705 |
| O=C1CCNc2ncc(-c3ccc(Cl)cc3)cc2CN1C1CC1 | 113.7 |
| Cc1nc(C)c(CN2CCOC[C@H](Oc3ccc(S(C)(=O)=O)cc3)C2)s1 | -11.23 |
| Cc1ccc2nc(C)c(C)c(C(=O)N3CCS(=O)(=O)CC3)c2c1 | 7.171 |
| CCn1ccnc1CN1CCC(Oc2ccccc2F)(C(=O)O)CC1 | -0.1414 |
| Cc1cc(C)c2nc(CNC3CCNC3=O)cc(O)c2c1 (stereo unspecified) | -8.98 |
| CC(C)(C)OC(=O)NC(C)(C)c1noc(CSc2ccccn2)n1 | 18.32 |
| CCN(c1ccccc1)S(=O)(=O)c1cc(C(=O)O)cc2c1CCC2 | 1.015 |
| Cc1cc(F)ccc1CN1CCCC2(C1)OCCO2 | -1.552 |
| CN1CCN(C[C@@H]2CN(C(=O)CCc3cn[nH]c3)C[C@@H]2CO)CC1 | -11.62 |
| COc1cccc2c1OCC(C(=O)N1CCN(CCS(C)(=O)=O)CC1)C2 (stereo unspecified) | -9.844 |
| CCc1nc(NS(=O)(=O)c2cc(C)ccc2F)no1 | 7.249 |
| O=c1[nH]c(NC2CCCC2)nc2nccc(-c3ccsc3)c12 | -12.83 |
| Cc1ccn(-c2ccc(NCc3ccccc3F)nn2)n1 | -4.619 |
